Among the data in publication PMC7862700, “An all-to-all approach to the identification of sequence-specific readers for epigenetic DNA modifications on cytosine” are binding signal values, retold here.

What all share (experiment): DAPPL (digital affinity profiling via proximity ligation, sequencing); 10 mM Tris-HCl pH 7.5, 50 mM NaCl, 1 mM DTT, 4% glycerol, room temperature, 30 min; GST-TFs on glutathione beads, 16-mer random dsDNA library, 0.1% formaldehyde crosslink after washing; high values mean tight binding
Experiment [1] deals with T1, FEV (Homo sapiens, UniProt Q99581 1-238).
T1 sequence: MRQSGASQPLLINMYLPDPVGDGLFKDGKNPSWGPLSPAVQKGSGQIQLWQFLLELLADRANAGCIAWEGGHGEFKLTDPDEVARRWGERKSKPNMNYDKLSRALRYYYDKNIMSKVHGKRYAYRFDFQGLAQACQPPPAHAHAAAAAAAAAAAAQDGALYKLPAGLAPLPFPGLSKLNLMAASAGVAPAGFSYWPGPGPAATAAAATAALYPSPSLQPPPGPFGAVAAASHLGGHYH
The settings on record: protein: recombinant; tags: N-terminal GST; dsDNA, one strand shown. In a few lines: (§1)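 Binding signal is given per hexamer as its read frequency for a factor divided by its frequency in the tag-only sample. GST-fused human transcription factors were expressed in yeast, captured on glutathione beads, barcoded with DNA and pooled with that sample, then incubated with 200 nmole of a 16-mer random double-stranded DNA library in Tris/NaCl/DTT/glycerol buffer for 30 min at room temperature. The pools were then washed, crosslinked, proximity-ligated, amplified by PCR and sequenced on an Illumina NextSeq500.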

Experiment [2] addresses ETV5 (Homo sapiens, UniProt P41161 1-510). The settings on record: protein: recombinant; tags: N-terminal GST; dsDNA, one strand shown. In outline: as §1
Experiment [3] concerns the target HSF1 (Homo sapiens, UniProt Q00613 1-529). Conditions: protein: recombinant; tags: N-terminal GST; chain copies: 3; dsDNA, one strand shown. In outline:
as §1

Experiment [4] concerns the target T2, SPIC (Homo sapiens, UniProt Q8N5J4 1-248).
T2 sequence: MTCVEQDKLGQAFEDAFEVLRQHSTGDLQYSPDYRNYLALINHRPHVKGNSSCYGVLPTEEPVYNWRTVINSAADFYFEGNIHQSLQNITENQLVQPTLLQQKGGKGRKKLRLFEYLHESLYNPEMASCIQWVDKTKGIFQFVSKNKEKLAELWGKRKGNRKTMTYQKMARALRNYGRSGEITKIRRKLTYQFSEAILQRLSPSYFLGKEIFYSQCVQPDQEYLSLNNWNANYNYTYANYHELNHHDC
Conditions: protein: recombinant; tags: N-terminal GST; dsDNA, one strand shown. In a few lines: as §1

Experiment [5] deals with ELF4 (Homo sapiens, UniProt Q99607 1-663). The settings on record: protein: recombinant; tags: N-terminal GST; dsDNA, one strand shown. In a few lines: as §1
Sequence of ELF4 (Q99607 whole entry): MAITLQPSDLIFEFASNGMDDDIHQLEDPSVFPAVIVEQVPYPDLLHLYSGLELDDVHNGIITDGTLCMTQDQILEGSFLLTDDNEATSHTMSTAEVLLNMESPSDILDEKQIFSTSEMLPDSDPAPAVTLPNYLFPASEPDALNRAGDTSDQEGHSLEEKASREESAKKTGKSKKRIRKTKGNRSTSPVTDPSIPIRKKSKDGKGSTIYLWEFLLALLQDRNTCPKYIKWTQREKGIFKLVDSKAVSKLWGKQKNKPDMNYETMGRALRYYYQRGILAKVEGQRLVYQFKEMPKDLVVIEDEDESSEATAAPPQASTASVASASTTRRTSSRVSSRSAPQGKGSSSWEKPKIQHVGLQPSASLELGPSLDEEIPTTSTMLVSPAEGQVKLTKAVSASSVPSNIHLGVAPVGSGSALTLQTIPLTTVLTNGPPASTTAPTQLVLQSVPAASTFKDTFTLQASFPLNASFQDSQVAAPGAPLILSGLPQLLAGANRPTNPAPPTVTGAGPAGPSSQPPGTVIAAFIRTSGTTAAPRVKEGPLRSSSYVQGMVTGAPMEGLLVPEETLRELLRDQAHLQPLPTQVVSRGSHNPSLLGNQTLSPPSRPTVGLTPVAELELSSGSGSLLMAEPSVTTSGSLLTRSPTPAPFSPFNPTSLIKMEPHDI
Experiment [6] concerns the target T3, ELK4 (Homo sapiens, UniProt P28324-2 1-405).
T3 sequence: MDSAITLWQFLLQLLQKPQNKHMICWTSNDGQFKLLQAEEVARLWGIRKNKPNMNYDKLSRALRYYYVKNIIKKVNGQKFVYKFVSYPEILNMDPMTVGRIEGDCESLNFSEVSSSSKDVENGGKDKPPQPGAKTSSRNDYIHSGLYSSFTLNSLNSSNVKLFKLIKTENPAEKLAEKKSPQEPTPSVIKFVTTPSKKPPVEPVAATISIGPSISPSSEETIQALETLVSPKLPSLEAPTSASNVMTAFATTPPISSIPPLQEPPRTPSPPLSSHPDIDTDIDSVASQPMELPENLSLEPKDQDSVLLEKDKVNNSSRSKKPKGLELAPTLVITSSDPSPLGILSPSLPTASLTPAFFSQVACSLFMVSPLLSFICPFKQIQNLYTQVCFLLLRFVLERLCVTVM
Conditions: protein: recombinant; tags: N-terminal GST; dsDNA, one strand shown. In a few lines: as §1

The target in experiment [7] is T4, ETV2 (Homo sapiens, UniProt O00321 1-342).
T4 sequence: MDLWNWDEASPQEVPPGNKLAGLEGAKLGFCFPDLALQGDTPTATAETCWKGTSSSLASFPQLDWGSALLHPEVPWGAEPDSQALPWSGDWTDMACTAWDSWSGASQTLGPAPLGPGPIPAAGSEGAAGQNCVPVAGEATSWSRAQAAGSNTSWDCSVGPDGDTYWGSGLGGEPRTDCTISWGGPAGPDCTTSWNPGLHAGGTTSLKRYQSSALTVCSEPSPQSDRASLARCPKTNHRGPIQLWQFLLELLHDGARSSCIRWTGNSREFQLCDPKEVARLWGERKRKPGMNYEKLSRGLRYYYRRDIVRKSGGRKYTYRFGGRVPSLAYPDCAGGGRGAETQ
Conditions: protein: recombinant; tags: N-terminal GST; dsDNA, one strand shown. In a few lines: as §1

The target in experiment [8] is T5, ELF3 (Homo sapiens, UniProt P78545 1-371).
T5 sequence: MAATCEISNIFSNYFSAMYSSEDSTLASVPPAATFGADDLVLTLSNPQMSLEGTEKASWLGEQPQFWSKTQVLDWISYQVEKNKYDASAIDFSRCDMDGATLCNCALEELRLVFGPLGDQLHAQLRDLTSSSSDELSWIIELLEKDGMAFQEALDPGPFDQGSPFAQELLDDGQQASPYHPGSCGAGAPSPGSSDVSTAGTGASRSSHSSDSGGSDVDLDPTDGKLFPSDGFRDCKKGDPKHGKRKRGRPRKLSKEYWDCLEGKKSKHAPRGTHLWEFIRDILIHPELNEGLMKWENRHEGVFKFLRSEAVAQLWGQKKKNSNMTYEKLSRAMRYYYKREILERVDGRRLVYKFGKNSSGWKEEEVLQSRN
The settings on record: protein: recombinant; tags: N-terminal GST; dsDNA, one strand shown. In a few lines:
as §1

Experiment [9] has as its target CRX (Homo sapiens, UniProt O43186 1-299). Conditions: protein: recombinant; tags: N-terminal GST; dsDNA, one strand shown. In a few lines: as §1
Experiment [10] deals with ETV1 (Homo sapiens, UniProt P50549 1-477). Conditions: protein: recombinant; tags: N-terminal GST; dsDNA, one strand shown. In outline: as §1
Sequence of ETV1 (P50549 whole entry): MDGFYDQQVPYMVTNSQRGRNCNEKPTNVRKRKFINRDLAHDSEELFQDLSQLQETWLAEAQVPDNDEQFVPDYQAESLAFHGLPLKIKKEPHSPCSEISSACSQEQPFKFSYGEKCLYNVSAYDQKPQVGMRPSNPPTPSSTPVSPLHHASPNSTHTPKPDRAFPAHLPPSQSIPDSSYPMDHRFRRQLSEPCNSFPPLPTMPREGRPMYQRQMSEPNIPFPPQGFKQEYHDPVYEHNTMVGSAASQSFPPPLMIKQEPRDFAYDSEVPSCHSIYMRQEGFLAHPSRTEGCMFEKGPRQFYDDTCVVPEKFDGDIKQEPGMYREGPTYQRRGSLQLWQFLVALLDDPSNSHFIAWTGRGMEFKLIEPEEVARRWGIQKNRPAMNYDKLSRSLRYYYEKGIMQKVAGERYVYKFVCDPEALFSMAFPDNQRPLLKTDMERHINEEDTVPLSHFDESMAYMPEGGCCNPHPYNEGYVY
Experiment [11] deals with T6, ERF (Homo sapiens, UniProt P50548 1-548).
T6 sequence: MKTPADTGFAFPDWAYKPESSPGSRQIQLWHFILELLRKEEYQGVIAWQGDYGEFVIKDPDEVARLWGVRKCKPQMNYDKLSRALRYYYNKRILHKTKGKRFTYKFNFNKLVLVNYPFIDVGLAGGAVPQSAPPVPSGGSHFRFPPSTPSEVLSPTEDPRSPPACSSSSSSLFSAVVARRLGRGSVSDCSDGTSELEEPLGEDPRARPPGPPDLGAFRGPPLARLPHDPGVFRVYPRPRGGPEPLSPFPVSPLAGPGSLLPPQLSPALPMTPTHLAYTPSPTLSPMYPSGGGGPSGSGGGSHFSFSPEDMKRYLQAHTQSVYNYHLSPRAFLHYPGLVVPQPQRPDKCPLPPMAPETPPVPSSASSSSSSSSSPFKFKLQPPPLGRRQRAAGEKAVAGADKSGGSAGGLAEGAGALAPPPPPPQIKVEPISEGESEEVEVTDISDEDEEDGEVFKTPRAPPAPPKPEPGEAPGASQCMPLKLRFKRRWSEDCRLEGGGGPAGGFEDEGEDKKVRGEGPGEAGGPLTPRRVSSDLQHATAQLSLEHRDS
The settings on record: protein: recombinant; tags: N-terminal GST; dsDNA, one strand shown. In a few lines:
as §1

Experiment [12] addresses T7, ETV3L (Homo sapiens, UniProt Q6ZN32 1-361).
T7 sequence: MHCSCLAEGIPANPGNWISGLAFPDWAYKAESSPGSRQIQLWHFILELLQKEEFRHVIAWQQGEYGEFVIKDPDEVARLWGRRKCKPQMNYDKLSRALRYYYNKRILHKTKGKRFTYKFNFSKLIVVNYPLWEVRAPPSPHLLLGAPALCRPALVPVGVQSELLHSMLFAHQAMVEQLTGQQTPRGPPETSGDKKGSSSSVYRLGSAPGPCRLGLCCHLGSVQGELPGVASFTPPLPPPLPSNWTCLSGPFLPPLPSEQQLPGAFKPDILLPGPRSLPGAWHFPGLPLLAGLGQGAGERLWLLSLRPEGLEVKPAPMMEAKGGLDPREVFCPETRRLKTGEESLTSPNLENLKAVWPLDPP
The settings on record: protein: recombinant; tags: N-terminal GST; dsDNA, one strand shown. In outline:
as §1

For experiment [13], the target named is T8, ETS2 (Homo sapiens, UniProt P15036 1-469).
T8 sequence: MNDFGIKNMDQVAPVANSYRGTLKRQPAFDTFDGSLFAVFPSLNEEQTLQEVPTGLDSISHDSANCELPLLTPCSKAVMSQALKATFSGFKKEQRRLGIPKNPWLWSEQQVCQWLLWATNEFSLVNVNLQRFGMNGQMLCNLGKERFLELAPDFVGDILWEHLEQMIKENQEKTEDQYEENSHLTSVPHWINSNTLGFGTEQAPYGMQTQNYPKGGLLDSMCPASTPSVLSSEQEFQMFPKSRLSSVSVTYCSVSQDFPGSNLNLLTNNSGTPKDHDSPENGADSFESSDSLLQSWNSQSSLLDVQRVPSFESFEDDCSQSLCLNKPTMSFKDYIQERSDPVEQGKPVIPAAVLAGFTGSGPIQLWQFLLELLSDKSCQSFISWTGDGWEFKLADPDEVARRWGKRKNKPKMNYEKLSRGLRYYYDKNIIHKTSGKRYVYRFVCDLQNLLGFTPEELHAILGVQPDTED
The settings on record: protein: recombinant; tags: N-terminal GST; dsDNA, one strand shown. In a few lines: as §1

The target of experiment [14] is T9, SPDEF (Homo sapiens, UniProt O95238 1-335).
T9 sequence: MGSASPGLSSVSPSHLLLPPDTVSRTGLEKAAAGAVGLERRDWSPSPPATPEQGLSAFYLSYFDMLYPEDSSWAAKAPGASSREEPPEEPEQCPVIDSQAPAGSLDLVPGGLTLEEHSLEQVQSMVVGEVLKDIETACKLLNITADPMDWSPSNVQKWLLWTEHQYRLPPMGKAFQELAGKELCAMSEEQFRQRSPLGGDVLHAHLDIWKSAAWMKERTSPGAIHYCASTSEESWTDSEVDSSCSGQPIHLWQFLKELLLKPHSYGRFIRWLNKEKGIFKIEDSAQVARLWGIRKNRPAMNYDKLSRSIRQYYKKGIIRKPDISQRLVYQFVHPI
The settings on record: protein: recombinant; tags: N-terminal GST; dsDNA, one strand shown. In a few lines:
as §1

For experiment [15], the target named is T10, ETV7 (Homo sapiens, UniProt Q9Y603 1-341).
T10 sequence: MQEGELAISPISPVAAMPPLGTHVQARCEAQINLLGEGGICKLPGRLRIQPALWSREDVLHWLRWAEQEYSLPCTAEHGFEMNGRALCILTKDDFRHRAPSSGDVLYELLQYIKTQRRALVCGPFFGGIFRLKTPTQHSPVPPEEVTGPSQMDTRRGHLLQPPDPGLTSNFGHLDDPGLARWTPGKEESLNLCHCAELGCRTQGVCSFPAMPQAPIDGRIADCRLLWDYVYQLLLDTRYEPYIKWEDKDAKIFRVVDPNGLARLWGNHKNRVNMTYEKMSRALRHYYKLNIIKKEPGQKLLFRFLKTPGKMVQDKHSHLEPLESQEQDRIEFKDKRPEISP
The settings on record: protein: recombinant; tags: N-terminal GST; dsDNA, one strand shown. In outline: as §1

For experiment [16], the target named is T11, ELF5 (Homo sapiens, UniProt Q9UKW6-2 1-255).
T11 sequence: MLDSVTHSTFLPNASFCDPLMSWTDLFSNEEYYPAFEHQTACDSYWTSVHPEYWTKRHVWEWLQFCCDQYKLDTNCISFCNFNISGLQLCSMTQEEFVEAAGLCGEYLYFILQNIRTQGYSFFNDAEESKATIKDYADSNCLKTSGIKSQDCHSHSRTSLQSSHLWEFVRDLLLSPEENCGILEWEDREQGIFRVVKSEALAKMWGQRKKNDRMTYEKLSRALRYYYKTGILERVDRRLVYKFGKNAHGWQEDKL
Conditions: protein: recombinant; tags: N-terminal GST; dsDNA, one strand shown. In a few lines: as §1

The target of experiment [17] is T12, ETV3 (Homo sapiens, UniProt P41162-2 1-143).
T12 sequence: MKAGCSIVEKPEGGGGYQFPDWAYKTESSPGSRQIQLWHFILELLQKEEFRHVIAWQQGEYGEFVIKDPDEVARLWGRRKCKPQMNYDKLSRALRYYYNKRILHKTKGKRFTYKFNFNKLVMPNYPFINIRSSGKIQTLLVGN
The settings on record: protein: recombinant; tags: N-terminal GST; dsDNA, one strand shown. In a few lines: as §1

Experiment [18] deals with ETV6 (Homo sapiens, UniProt P41212 1-452). Conditions: protein: recombinant; tags: N-terminal GST; dsDNA, one strand shown. In outline: as §1
Sequence of ETV6 (P41212 whole entry): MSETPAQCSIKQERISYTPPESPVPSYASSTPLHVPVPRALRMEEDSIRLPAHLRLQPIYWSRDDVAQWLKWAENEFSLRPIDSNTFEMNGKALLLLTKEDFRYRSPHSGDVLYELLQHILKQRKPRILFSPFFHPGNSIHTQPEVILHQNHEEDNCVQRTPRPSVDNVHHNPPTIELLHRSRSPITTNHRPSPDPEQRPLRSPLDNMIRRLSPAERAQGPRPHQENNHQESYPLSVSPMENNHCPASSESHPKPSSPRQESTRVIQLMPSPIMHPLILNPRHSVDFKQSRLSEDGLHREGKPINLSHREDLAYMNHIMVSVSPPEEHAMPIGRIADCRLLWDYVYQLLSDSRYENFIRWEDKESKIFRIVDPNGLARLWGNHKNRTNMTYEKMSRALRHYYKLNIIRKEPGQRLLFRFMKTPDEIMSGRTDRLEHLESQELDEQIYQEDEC

Sequence of CRX (O43186 whole entry): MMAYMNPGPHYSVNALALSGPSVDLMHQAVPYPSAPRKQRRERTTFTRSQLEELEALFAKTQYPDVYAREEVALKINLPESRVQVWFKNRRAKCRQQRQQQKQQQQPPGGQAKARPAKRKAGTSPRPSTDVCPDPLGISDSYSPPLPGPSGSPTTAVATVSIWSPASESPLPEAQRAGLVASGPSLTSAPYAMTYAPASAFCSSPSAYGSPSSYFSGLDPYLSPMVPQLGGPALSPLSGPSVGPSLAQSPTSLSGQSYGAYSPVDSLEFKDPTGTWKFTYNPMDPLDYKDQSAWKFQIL
Sequence of ETV5 (P41161 whole entry): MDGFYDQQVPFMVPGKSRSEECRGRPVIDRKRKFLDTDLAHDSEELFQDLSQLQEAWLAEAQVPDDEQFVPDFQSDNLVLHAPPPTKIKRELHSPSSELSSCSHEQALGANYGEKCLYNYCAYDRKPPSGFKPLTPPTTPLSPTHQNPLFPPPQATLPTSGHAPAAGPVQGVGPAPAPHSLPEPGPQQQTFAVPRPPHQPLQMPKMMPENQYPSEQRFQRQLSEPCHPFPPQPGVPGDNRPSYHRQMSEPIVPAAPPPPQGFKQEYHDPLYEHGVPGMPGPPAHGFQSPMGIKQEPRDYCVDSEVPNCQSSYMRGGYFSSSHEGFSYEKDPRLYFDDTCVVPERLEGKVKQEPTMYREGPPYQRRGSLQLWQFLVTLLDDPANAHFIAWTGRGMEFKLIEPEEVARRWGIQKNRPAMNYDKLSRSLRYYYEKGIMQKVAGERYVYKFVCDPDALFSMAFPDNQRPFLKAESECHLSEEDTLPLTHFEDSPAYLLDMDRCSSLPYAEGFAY
Sequence of HSF1 (Q00613 whole entry): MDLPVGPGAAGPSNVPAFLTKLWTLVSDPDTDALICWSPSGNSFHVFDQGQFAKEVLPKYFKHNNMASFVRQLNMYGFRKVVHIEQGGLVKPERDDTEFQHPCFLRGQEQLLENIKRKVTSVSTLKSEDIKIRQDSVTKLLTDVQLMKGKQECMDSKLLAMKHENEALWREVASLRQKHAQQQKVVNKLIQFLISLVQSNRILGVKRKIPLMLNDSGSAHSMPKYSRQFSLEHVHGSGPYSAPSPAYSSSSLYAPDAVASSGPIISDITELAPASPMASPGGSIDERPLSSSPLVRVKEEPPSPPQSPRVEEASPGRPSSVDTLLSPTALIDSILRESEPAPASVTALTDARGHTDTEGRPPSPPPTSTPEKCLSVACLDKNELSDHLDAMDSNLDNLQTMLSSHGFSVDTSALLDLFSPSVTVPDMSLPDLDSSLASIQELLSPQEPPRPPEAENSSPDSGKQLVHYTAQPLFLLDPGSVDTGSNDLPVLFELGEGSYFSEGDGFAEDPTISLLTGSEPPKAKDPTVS

With ATGGTA, the binding signal was 1.17 fold enrichment (6-mer frequency, TF over GST control) in [1]; 1.43 fold enrichment (6-mer frequency, TF over GST control) in [2]; 1.21 fold enrichment (6-mer frequency, TF over GST control) in experiment [3]; 1.31 fold enrichment (6-mer frequency, TF over GST control) in experiment [4]; 1.31 fold enrichment (6-mer frequency, TF over GST control) in [5]; 1.49 fold enrichment (6-mer frequency, TF over GST control) in experiment [6]. For the same sequence, the binding signal was 1.45 fold enrichment (6-mer frequency, TF over GST control) in [7]; 1.48 fold enrichment (6-mer frequency, TF over GST control) in experiment [8]; 1.33 fold enrichment (6-mer frequency, TF over GST control) in experiment [9]; 1.47 fold enrichment (6-mer frequency, TF over GST control) in experiment [10]; 1.38 fold enrichment (6-mer frequency, TF over GST control) in experiment [11]; 1.35 fold enrichment (6-mer frequency, TF over GST control) in experiment [12]. In addition, the binding signal in [13] is 1.37 fold enrichment (6-mer frequency, TF over GST control); in experiment [14] it was 1.31 fold enrichment (6-mer frequency, TF over GST control); in experiment [15], 1.48 fold enrichment (6-mer frequency, TF over GST control); in experiment [16] it was 1.39 fold enrichment (6-mer frequency, TF over GST control); in experiment [17] it was 1.35 fold enrichment (6-mer frequency, TF over GST control); in [18], 1.31 fold enrichment (6-mer frequency, TF over GST control).
